The source of these data is PubChem BioAssay (NCATS).

Assay [1] can be described thus: Cytometric Cell-Based qHTS for Inhibitors of the mTORC1 Signaling Pathway in MEF (Tsc2-/-, p53-/-) Cells (AID 2660).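 Also: percent of cells above a phospho-rpS6 to PI ratio cutoff in each well; series mostly up to about 38 µM.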 Put shortly: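 Cells are plated, treated with compound for 24 hrs at 37 degree Celsius, then fixed, blocked and immunostained for phospho-rpS6 Ser235/236. Propidium iodide counterstain follows. Per-well % positive cells is derived from the PI-normalized phospho-S6 signal.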
For orientation: Quantitative high-throughput screening tests each substance at several concentrations.

The nature of assay [2]: High Content Imaging Cell-Based qHTS for Inhibitors of the mTORC1 Signaling Pathway in MEF (Tsc2-/-, p53-/-) Cells (AID 2666). In a few lines: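 Phospho-rpS6 (Ser235/236) immunofluorescence, normalized and scored as % positive cells using rapamycin and DMSO controls, was read in empty-vector Tsc2-/-, p53-/- MEFs after 24 h compound exposure at 37 C; propidium iodide counted cells.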

The nature of assay [3]: High Content Imaging Cell-Based qHTS for Inhibitors of the mTORC1 Signaling Pathway in MEF Cells (AID 2667).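 Also: Tsc2-/- p53-/- MEFs stably re-expressing wild-type Tsc2 exposed 24 h; series mostly up to about 38 µM.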 Put shortly: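 WT MEFs (Tsc2-/-, p53-/- re-expressing Tsc2), in DMEM + 10% FBS, were treated with compound for 24 h at 37 C. Cells were then fixed and stained for phospho-rpS6 Ser235/236 with propidium iodide as cell count. Values are % positive cells, with thresholds set against rapamycin-treated cells.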

The nature of assay [4]: Cytometry Cell-Based qHTS for Inhibitors of the mTORC1 Signaling Pathway in MEF cells (AID 2668).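 Also: Tsc2-/- p53-/- mouse embryonic fibroblasts stably re-expressing wild-type Tsc2; percent cells positive for phospho-rpS6 Ser235/236 relative to propidium iodide stain; series mostly up to about 38 µM.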 Put shortly:
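Read-out: phospho-rpS6 Ser235/236 immunofluorescence normalized to propidium iodide intensity, scored as % active cells against a rapamycin (7.5 nM) threshold. Cells: Tsc2-/-, p53-/- MEFs stably expressing WT Tsc2, compound-treated 24 hrs at 37 degree Celsius.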

The nature of assay [5]: Validation screen for small molecules that induce DNA re-replication in MCF 10A normal breast cells (AID 463097). Also: nearly all actives have a fitted effect of over 60% in size. Also: potency is read from the fitted curve at half-maximal effect. Put shortly:
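250 MCF 10A cells/well; compound pin-transferred; 48 hr, 37 C, 5% CO2; Hoechst 40 min; imaged 405/500-530 nm. Hits = more high-intensity nuclei.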

Assay [6] deals with Ubiquitin carboxyl-terminal hydrolase 2 (Homo sapiens) (UniProt O75604). The assay can be described thus: qHTS Validation Assay for Inhibitors of Ubiquitin-specific Protease USP2a Using CHOP2 as the Reporter (AID 463106). Put shortly:
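USP2 core (10 nM final) was preincubated with compound 30 min at RT in pH 8.0 Tris/CaCl2/beta-ME/CHAPS buffer. Ub-CHOP2 and reporter substrate (25 nM final each) were then added, with fluorescence (Ex 485/Em 531) read after 60 min. Data were normalized to NEM full inhibition and fitted to concentration-response curves.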

Assay [7] concerns the target DNA polymerase III PolC-type (Bacillus subtilis (strain 168)) (UniProt P13267). In words: qHTS Validation Assay for the Inhibitors of DNA Replication in Gram-Positive Bacteria (AID 485295).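 Also: reconstituted holoenzyme with PolC plus beta clamp SSB and primase; PicoGreen fluorescence of double-stranded DNA made on primed circular M13 template; series mostly up to about 57 µM.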 Put shortly: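 PicoGreen fluorescence (ex 480–485/em 535–540 nm) reports dsDNA synthesized on ssM13Gori template with dNTPs/NTPs. Enzyme: holoenzyme rebuilt from purified PolC, beta subunit, SSB and primase. Compound preincubated before substrate addition; RT throughout.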

For assay [8], the target named is Tumor susceptibility gene 101 protein (Homo sapiens) (UniProt Q99816). The assay can be described thus: qHTS Validation Assay for Iinhibitors of HIV-1 Budding by Blocking the Interaction of PTAP/TSG101 (AID 485342; calls by dose curve). Put shortly:
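FP read-out: FITC-PTAP peptide, 50 nM final, binding Tsg101 binding domain, 10 uM final; 20 min r.t.; 10 mM HEPES pH 7.5, 0.15 M NaCl, 0.01% Tween 20, 3 mM EDTA, 0.1 mM TCEP.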

Inconclusive results are not listed. Active and inactive are the calls of the source. Unless noted, calls follow the shape of the dose curve; as a rule, active = well fitted curve in the direction sought with a large enough effect; inconclusive = small, poorly fitted or top-dose-only effect, or another doubt; inactive = no such curve, though single readings can be large; an effect the other way counts as inactive or inconclusive.

Ubiquitin carboxyl-terminal hydrolase 2 (Homo sapiens), sequence (O75604 whole entry, looked up): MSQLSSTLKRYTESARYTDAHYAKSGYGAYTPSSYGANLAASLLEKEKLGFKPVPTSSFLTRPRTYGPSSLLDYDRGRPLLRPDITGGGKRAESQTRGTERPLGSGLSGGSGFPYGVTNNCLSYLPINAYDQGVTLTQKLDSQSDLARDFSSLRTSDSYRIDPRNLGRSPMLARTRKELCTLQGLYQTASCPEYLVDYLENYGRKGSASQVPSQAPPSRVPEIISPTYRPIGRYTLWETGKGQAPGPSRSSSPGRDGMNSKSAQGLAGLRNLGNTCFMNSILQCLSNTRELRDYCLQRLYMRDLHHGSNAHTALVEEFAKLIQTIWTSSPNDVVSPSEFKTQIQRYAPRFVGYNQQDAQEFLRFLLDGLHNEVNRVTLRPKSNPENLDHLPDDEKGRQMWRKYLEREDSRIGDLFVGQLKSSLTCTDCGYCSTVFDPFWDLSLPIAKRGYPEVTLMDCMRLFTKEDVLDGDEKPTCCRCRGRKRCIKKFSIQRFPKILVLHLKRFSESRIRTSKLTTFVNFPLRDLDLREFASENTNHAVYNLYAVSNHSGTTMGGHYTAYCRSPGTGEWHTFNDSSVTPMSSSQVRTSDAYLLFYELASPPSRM
Tumor susceptibility gene 101 protein (Homo sapiens), sequence (Q99816 whole entry, looked up, the tested form may be a part): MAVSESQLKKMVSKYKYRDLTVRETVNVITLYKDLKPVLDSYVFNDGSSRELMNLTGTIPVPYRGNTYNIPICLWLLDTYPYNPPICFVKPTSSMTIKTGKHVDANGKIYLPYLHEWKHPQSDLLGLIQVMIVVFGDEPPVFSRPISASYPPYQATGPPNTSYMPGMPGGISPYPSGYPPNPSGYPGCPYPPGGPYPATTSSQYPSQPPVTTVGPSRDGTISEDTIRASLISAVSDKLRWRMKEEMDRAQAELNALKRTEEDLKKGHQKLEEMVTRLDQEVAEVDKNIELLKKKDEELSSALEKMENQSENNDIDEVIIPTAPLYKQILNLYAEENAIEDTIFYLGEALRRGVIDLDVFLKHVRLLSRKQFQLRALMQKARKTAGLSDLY
DNA polymerase III PolC-type (Bacillus subtilis (strain 168)), sequence (P13267 whole entry, looked up): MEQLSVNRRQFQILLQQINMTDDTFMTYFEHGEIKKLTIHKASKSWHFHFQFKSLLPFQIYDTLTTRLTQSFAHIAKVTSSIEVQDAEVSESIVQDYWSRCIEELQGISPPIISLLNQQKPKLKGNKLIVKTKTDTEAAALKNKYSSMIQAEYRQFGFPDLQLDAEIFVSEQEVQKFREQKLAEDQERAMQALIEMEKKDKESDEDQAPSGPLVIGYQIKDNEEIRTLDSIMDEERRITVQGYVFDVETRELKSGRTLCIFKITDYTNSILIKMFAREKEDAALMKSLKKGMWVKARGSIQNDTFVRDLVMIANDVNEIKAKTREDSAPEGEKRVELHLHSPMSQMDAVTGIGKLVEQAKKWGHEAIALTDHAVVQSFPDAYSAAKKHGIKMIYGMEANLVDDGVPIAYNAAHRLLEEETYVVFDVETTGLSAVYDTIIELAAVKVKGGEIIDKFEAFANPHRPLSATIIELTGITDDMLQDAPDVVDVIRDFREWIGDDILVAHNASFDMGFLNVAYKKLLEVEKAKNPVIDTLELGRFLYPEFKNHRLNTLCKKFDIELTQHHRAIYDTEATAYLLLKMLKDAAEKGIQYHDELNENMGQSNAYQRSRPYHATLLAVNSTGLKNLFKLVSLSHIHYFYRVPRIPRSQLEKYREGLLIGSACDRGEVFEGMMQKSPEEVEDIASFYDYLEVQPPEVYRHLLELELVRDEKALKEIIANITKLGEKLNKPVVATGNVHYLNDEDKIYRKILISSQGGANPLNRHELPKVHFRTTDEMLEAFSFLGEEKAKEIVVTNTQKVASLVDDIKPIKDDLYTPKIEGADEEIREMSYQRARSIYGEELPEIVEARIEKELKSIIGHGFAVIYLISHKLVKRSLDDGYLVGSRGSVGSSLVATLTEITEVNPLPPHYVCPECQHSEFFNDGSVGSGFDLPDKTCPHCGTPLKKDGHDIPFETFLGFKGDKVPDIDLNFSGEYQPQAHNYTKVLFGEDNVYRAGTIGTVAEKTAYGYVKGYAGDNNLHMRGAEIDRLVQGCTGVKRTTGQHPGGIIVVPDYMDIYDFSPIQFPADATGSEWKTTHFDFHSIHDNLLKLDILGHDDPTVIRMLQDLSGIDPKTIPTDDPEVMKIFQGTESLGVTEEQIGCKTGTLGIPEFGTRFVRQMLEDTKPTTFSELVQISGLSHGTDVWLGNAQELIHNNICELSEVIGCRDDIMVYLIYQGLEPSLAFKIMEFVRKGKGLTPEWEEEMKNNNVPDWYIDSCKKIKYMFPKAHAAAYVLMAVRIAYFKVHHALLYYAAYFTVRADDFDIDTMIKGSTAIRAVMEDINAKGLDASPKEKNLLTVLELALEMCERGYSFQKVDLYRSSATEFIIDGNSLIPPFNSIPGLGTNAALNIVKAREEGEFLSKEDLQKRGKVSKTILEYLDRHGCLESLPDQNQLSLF

`O=c1[nH]c2cc(Cl)ccc2c(O)c1-c1ccc(Oc2ccccc2)cc1`: the molecule was classed as inactive in assay [1] and in assay [8]. The Potency entry in assay [2], in assay [3], in assay [4], in assay [5], in assay [6] and in assay [7] was “inactive” in each case.
`NC/C=C\C(=O)O`: the molecule was called inactive in assay [1] and in assay [8]. The Potency entry in assay [2], in assay [3], in assay [4], in assay [5], in assay [6] and in assay [7] was “inactive” throughout.
On to `CC(C)Cn1c(=O)n(C)c(=O)c2[nH]cnc21`, for which the molecule was classed as inactive in assay [1] and in assay [8]. Moreover, the Potency entry in assay [2], in assay [3], in assay [4], in assay [5], in assay [6] and in assay [7] was “inactive” in each case.
As for `O=C(O)C1=CCCN(CCON=C(c2ccccc2)c2ccccc2)C1`, the call in assay [1] and in assay [8] was inactive. Further, the Potency entry in assay [2], in assay [3], in assay [4], in assay [5], in assay [6] and in assay [7] was “inactive” each time.
With `CCn1c(=O)[nH]c2cc(Cl)c(Cl)cc21`, the call in assay [1] and in assay [8] was inactive. The Potency entry in assay [2], in assay [3], in assay [4], in assay [5], in assay [6] and in assay [7] was “inactive” throughout.
On to `O=C(O)CCC(=O)N1CCCC1C(=O)O` (configuration not stated), for which the molecule was classed as inactive in assay [1] and in assay [8]. The Potency result in assay [2], in assay [3], in assay [4], in assay [5], in assay [6] and in assay [7] was “inactive” in each case.
As for `O=C(O)/C(=C/c1c(C(=O)O)[nH]c2cc(Cl)cc(Cl)c12)c1ccccc1`, the molecule was called inactive in assay [1] and in assay [8]. Further, the Potency entry in assay [2], in assay [3], in assay [4], in assay [5], in assay [6] and in assay [7] was “inactive” in each case.
For the molecule `NC(=Nc1ccccc1)NC(=O)c1nc(Cl)c(N)nc1N`, the molecule was called inactive in assay [1] and in assay [8]. For the same molecule, the Potency entry in assay [2], in assay [3], in assay [4], in assay [6] and in assay [7] was “inactive” each time. For the same molecule, the Potency in assay [5] is 14.1 µM (active).
Turning to `OC[C@H]1NC[C@@H](O)[C@@H]1O`, the call in assay [1] and in assay [8] was inactive. For the same molecule, the Potency entry in assay [2], in assay [3], in assay [4], in assay [5], in assay [6] and in assay [7] was “inactive” in each case.
Consider `N[C@@H](CCC(=O)N[C@H](CSN=O)C(=O)NCC(=O)O)C(=O)O`, for which the result in assay [1] and in assay [8] was inactive. Also, the Potency result in assay [2], in assay [3], in assay [4], in assay [5], in assay [6] and in assay [7] was “inactive” each time.
Consider `COc1ccc2c(c1)CCC1C2CC[C@@]2(C)C1CC[C@@H]2NCCCCCCN1C(=O)C=CC1=O` (some centres not stated), for which the result in assay [1] and in assay [8] was inactive. Further, the Potency result in assay [2], in assay [3], in assay [4], in assay [5], in assay [6] and in assay [7] was “inactive” each time.
Regarding `O=c1ccc2c(OCCCCc3ccccc3)c3ccoc3cc2o1`, the molecule was classed as inactive in assay [1] and in assay [8]. Also, the Potency entry in assay [2], in assay [3], in assay [4], in assay [5], in assay [6] and in assay [7] was “inactive” in each case.
Regarding `COC(=O)C1=C(C)NC(C)=C([N+](=O)[O-])C1c1ccccc1C(F)(F)F` (configuration not stated), the molecule was called inactive in assay [1] and in assay [8]. Besides, the Potency result in assay [2], in assay [3], in assay [4], in assay [5], in assay [6] and in assay [7] was “inactive” in each case.
As to `CC(=O)[C@H]1CCC2C3CC=C4C[C@@H](OS(=O)(=O)O)CC[C@]4(C)C3CC[C@@]21C` (some centres not stated), the molecule was called inactive in assay [1] and in assay [8]. Further, the Potency result in assay [2], in assay [3], in assay [4], in assay [5], in assay [6] and in assay [7] was “inactive” throughout.
